According to article PMC4552634, “A New Set of Chemical Starting Points with Plasmodium falciparum Transmission-Blocking Potential for Antimalarial Drug Discovery” (PLoS ONE, 2015):
Read-outs that look alike come from different tables or passages of the source. In all, about 13,000 compounds went through this assay and about 3,200 (25%) showed an effect of 50% or more. The list shows a part of the results.

Test system: P. falciparum stage V gametocytes
Parameters: BacTiter-Glo ATP luminescence viability of purified stage V gametocytes in 384-well plates, per cent inhibition versus DMSO
Conditions: 48 h, 5 µM, inhibitor

SMILES	% Inhibition [%]	% Inhibition (% Inhibition) [%]
Cc1cc2c(cc1C(F)(F)F)N(C(=O)Nc1cc(OCCN(C)C)cc(C(F)(F)F)c1)CC2 [TCMDC-139873]	27.41	
COCCSc1nc2scc(C)c2c(=O)n1Cc1cccc(OC)c1 [TCMDC-134420]	25.73	
CCCCCCN1CCCN(Cc2cccc(C(=O)Nc3ccc(C(C)(C)C)cc3)c2)CC1 [TCMDC-135993]	-6.517	
CS(=O)(=O)c1ccc2nc(-c3cc(-c4cccc(F)c4)cnc3N)[nH]c2c1 [TCMDC-133134]	32.71	
O=C(/C=C/c1ccc(Cl)c(Cl)c1)NCCCCCN1CCC(c2c[nH]c3ccccc23)C(O)C1 (stereo not shown) [TCMDC-139656]		-35.83
CCNC(C)(C)CN(Cc1ccc(-c2ccc(C(F)(F)F)cc2)cc1)C(=O)Cn1c(CCc2cccc(F)c2F)nc(=O)c2ccccc21 [TCMDC-141047]	102.8	
COc1ccc(CNCCCCCCCNCc2ccc(Cl)c(Cl)c2)cc1Cl [TCMDC-140366]	13.21	
CC(C)(C)SCC(O)Cn1c2ccc(Br)cc2c2cc(Br)ccc21 (stereo not shown) [TCMDC-124058]	-64.42	
CS(=O)(=O)c1ccc(CNCc2cccc(-c3ccc(-c4nc5ccc(C(F)(F)F)cc5[nH]4)cc3)c2)cc1 [TCMDC-132902]	-71.66	
CC(=O)N[C@H](C(=O)Nc1ccc(-c2cccc(-c3nc4c(C)cccc4[nH]3)c2)cc1)C(C)C [TCMDC-136853]	-50.38	
O=C(Nc1ccc2c(c1)CCC2)N[C@H]1CCN(Cc2ccc(OCCCN3CCCCC3)cc2)C1 [TCMDC-141790]	89.55	
CCC(CC)(Cc1ccccc1)NC(=O)[C@H](CC1CCCCC1)Nc1ccc(C#N)c2ccccc12 [TCMDC-136634]	-0.7992	
CC(CN1CCN(CC(c2ccc(F)cc2)N2CCN(C)CC2)CC1)C(=O)c1ccc(O)cc1 (stereo not shown) [TCMDC-125496]	29.96	
O=C(COc1ccc(Cl)cc1)N1CCC(CN2CCC(c3c[nH]c4ccccc34)CC2)CC1 [TCMDC-139943]	-35.41	
CCOC(=O)c1nc2ccc(SC3CCCCC3)cn2c1Br [TCMDC-138030]	0.4377	
Nc1nc(N)c2cc(Cc3ccc([N+](=O)[O-])cc3)cnc2n1 [TCMDC-137920]	-6.074	
CCCN1CCN(Cc2ccc(C(=O)Nc3ccc(Cl)cc3)cc2)CC1 [TCMDC-136387]	3.347	
COC(=O)c1cccc(CNCc2cccc(-c3cccc(-c4nc5cccc(C)c5[nH]4)c3)c2)c1.O=C(O)C(F)(F)F [TCMDC-132946]	7.725	
CCCCOP(=O)(COc1ccc(CCN(CC(O)COc2cccc3[nH]c4ccccc4c23)CC(O)COc2cccc3[nH]c4ccccc4c23)cc1)C1CCCCC1 (stereo not shown) [TCMDC-139016]	44.85	
Cc1cc(C)cc(Oc2c(C(F)(F)F)oc3c(CN4CC(C)OC(C)C4)c(O)ccc3c2=O)c1 (stereo not shown) [TCMDC-125695]	-2.168	

SMILES	% Inhibition [%]	% Inhibition (% Inhibition) [%]
N#Cc1ccc2c(c1)CCN(CCC1CCC(NC(=O)Nc3cnc4ccccc4c3)CC1)C2 (stereo not drawn) [TCMDC-139440]	3.253	
O=C(NC1CCN(Cc2ccc3c(c2)OCCO3)CC1)c1ccc(-c2cccc(C(F)(F)F)c2)s1 [TCMDC-134337]	32.78	
Cc1cc2ncc(C(N)=O)c(Nc3ccc(N4CCOCC4)cc3)c2cc1S(C)(=O)=O.Cl [TCMDC-135825]	-8.581	
COc1ccc(CNC2CCN(C)CC2)cc1-c1ccc(S(=O)(=O)NCCc2ccccn2)s1 [TCMDC-132256]	13.25	
CN(Cc1cnc2nc(N)nc(N)c2n1)c1ccc(C(=O)NC(CCC(=O)O)C(=O)O)cc1 (stereo not shown) [TCMDC-123832]		33.25
COc1ccc(Cc2cccc(C(C(=O)NCc3cc(Cl)cc(Cl)c3)N3CCN(C)CC3)c2)cc1 (stereo not shown) [TCMDC-135619]	76.97	
Cc1ccc(NC(=O)Nc2ccc(S(=O)(=O)c3ccc(NC(=O)Nc4ccc(C)c(Cl)c4)cc3)cc2)cc1Cl [TCMDC-124273]	85.03	
CN/C(=C\[N+](=O)[O-])NCCSCc1cc(C)c(CN(C)C)s1 [TCMDC-131256]	8.916	
CC(=O)c1ccc(S(=O)(=O)N2CCC(C(=O)Nc3ccccc3N3CCCC3)CC2)cc1 [TCMDC-125467]	-11.47	
CC1CCN(CCCNc2ccc(C(=O)Nc3ccc(C(F)(F)F)cc3)cc2[N+](=O)[O-])CC1 [TCMDC-125683]	88.85	
NC(=O)c1cccc(Nc2nccc(Nc3ccc(Oc4ccc5ccccc5c4)cc3)n2)c1 [TCMDC-138600]	-22.11	
Cc1[nH]c(C)c(-c2ccc(Oc3cccc(Cl)c3)cc2)c(=O)c1Cl [TCMDC-137395]	75.57	
COc1ccc(C2=C(Nc3ccc4oc5ccccc5c4c3)c3ccccc3C2=O)cc1 [TCMDC-125672]	2.294	
COc1cccc2cc(C(=O)N[C@@H](CC(C)C)C(=O)N[C@H](/C=N/NC(=O)N3CCN(C)CC3)CCc3ccccc3)oc12 [TCMDC-136052]	37.67	
COC(=O)c1ccc(CC(C)NCC(O)c2cccc(Oc3cccc(C(F)(F)F)c3)c2)cc1 (stereo not shown) [TCMDC-131489]	30.29	
COc1ccccc1CNc1ccnc(N2CC(Oc3ccc(F)cc3)C2)n1 [TCMDC-135118]	57.67	
COc1ccc2nccc(N3CCC(SCCNS(=O)(=O)c4ccc5c(c4)OCCO5)C3)c2n1 (stereo not drawn) [TCMDC-134549]	-1.611	
COC(=O)c1cccc(NC(=O)NC2CCN(c3ccnc(NCc4ccc(F)cc4)n3)CC2)c1 [TCMDC-133636]	29.63	
CN1CCCN(Cc2cccc(-c3ccc(NS(=O)(=O)c4cccc5cccnc45)cc3)c2)CC1 [TCMDC-136481]	100.2	
CN(CCO)Cc1cccc(-c2ccc(NC(=O)c3cccc(C#N)c3)cc2)c1 [TCMDC-132671]	-45.65	
